From PubChem BioAssay
KDM5B inhibitor – blocks human KDM5B histone demethylase activity. Q9UGL1. KDM5B demethylase, FDH-coupled NADH fluorescence (FDH is formaldehyde dehydrogenase). Potency, µM (titrated, usually from 57.7 µM), hits mostly inhibitors. hit rate 2.6% among 220,000; active = well fitted inhibition curve with a large enough effect; also: 0% is about no effect; nearly all actives have a fitted effect of over 70% in size
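qHTS format, multiple compound concentrations. Buffer 50 mM HEPES pH 7.5/0.01% Tween-20; 200 nM KDM5BΔAP final; 10 min compound preincubation; substrate-mix levels 12.5 µM peptide, 25 µM α-KG, 0.25 mM NAD⁺; 30 min RT; ΔRFU.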
* marks the source's active call; other numbers are inactive results; i = inactive. Only a selection was taken, and hits are over-represented in it overall. Potency is read from the fitted curve at half-maximal effect.

SMILES	KDM5B inhibitor
Cc1cc(C[N+](C)(C)C)oc1C	i
Cc1ccc(C)c(NC(=O)CN2C(=O)CN=C(c3ccc(F)cc3)c3c2sc(C)c3C)c1	i
O=S(=O)(NC[C@H]1C[C@@H]2CCN1C[C@@H]2CN1CCN(c2ncccn2)CC1)c1ccccc1	i
CC(=O)c1ccc(NC(=O)NC[C@H]2C[C@@H]3CCN2C[C@@H]3c2cc(-c3ccco3)nc(C)n2)cc1	i
CCCn1c(C)c(C(=O)NCC2CC2)c2cc(OC)ccc21	i
CN1CCN(C(=O)Cc2c[nH]c3ncc(-c4ccc([S+](C)(=O)[O-])cc4)cc23)CC1	i
Cc1nc(-c2cccs2)cc([C@H]2CN3CC[C@H]2C[C@@H]3COC(=O)NC2CCCCC2)n1	i
O=C1CS(=O)(=O)C2(CCNCC2)N1c1ccccc1	i
CN(C)[C@@H]1CN(C(=O)Cc2ccccc2)C[C@H]1CO	i
O=C(O)C1=NOC2CN(Cc3cccnc3)CC12 (stereo not given)	40µM*
O=c1c(-c2cccs2)ccc2n1C[C@H]1C[C@@H]2CN(C2CCOCC2)C1	35µM*
COc1ccc(-c2cc([C@H]3CN4CC[C@H]3C[C@@H]4CNC(=O)CSCC(=O)O)nc(C)n2)cc1OC	32µM*
CN(C)c1ccc(C2CC2N)cc1 (stereo not given)	i
N[n+]1cn[nH]c1	i
CN1CCN(C(=O)Cc2c[nH]c3ncc(-c4ccsc4)cc23)CC1	40µM*
COc1cc2c(cc1OCC1CC1)NC(=O)C21CCN(c2ncc(F)cn2)CC1	i
COc1cc2c(cc1OCc1ccccc1)NC(=O)C21CCN(c2cnccn2)CC1	32µM*
O=C1Nc2ccccc2CC12CCCN2Cc1ccccn1 (stereo not given)	i
COc1ccc(OC)c(S(=O)(=O)NC[C@H]2C[C@@H]3CCN2C[C@@H]3c2cc(-c3ccco3)nc(C)n2)c1	i
COc1cc2c(cc1OCc1ccccc1)NC(=O)C21CCN(c2ncc(F)cn2)CC1	32µM*
COc1ccc(C(=O)NC[C@H]2C[C@@H]3CCN2C[C@@H]3c2cc(-c3ccc(F)cc3)nn2C)cc1	i
CC1=C(C(=O)OC(C)(C)C)C2(C(=O)Nc3ccccc32)C(C(=O)OC(C)C)=C(N)O1 (stereo not given)	i
CCOC(=O)C1=C(N)Oc2c(c(=O)oc3ccccc23)C12C(=O)Nc1ccc(Cl)cc12 (stereo not given)	i
COc1ccc([N+](=O)[O-])cc1	i
O=C1NCCOCCN[C@@H]2CCCC[C@H]12	i
SMILES	KDM5B inhibitor
C/C=C/C1(NCCc2ccccc2)CCCCC1	i
Cc1nc(-c2ccccc2Br)cc([C@H]2CN3CC[C@H]2C[C@@H]3CNC(=O)c2ccc(N(C)C)cc2)n1	i
COCCC(=O)Nc1ccc2n(c1=O)C[C@H]1C[C@@H]2CN(CCCc2ccccc2)C1	32µM*
C#CCOc1cccc(C2SCC(=O)Nc3c2c(C)nn3-c2ncnc3nc[nH]c23)c1 (stereo not given)	i
COc1cc2c(cc1OCc1ccncc1)NC(=O)C21CCN(CC2CC2)CC1	i
O=C1Nc2ccccc2C12CCN(CC1CCCCC1)CC2	i
Cc1nc(-c2ccccc2)cc([C@H]2CN3CC[C@H]2C[C@@H]3CN(Cc2ccco2)Cc2ccco2)n1	i
CCN1CCCCC12Cc1ccccc1CN(C(=O)Cc1ccc(OC)cc1)C2 (stereo not given)	i
CC(=O)N1CCC2(C1)N=C(c1cccnc1)C(=O)N2 (stereo not given)	35µM*
O=C(c1ccccc1)N1C[C@@H]2C[C@H](C1)c1ccc(-c3ccc(Cl)cc3)c(=O)n1C2	i
CN(C)Cc1ccccc1-c1ccc2n(c1=O)C[C@H]1C[C@@H]2CN(C(=O)c2ccco2)C1	32µM*
COc1ccc(C(=O)N2C[C@@H]3C[C@H](C2)c2c(NC(=O)CSC)ccc(=O)n2C3)cc1	i
Cc1ccc(N2CC(C(=O)OCC(=O)Nc3ccc(C#N)c(Cl)c3)CC2=O)cc1 (stereo not given)	i
NCCc1ccc(OC(F)(F)F)cc1	i
CC(=O)N1C[C@@H]2C[C@H](C1)c1ccc(NC(=O)c3ccc(F)cc3)c(=O)n1C2	i
O=C(c1ccc(F)cc1)N1C[C@@H]2C[C@H](C1)c1c(-c3cc4ccccc4s3)ccc(=O)n1C2	i
CSc1nc(N)c2c(n1)OC(N)=C(C#N)C2c1ccccc1F (stereo not given)	i
COc1ccc(-c2cc([C@H]3CN4CC[C@H]3C[C@@H]4COC(=O)NC(C)C)n(C)n2)cc1OC	i
CCOc1ccc(CNCCc2c[nH]c3ccccc23)cc1	i
Cc1[nH]c2ccccc2c1/C=C/[N+](=O)[O-]	i
C=CCNC(=O)C(C)OC(=O)c1cn(C)c2ccccc12 (stereo not given)	i
O=C1CO[C@H]2CN(Cc3ncc[nH]3)C[C@H]2N1Cc1cccnc1	25µM*
COc1ccc(-c2cc([C@H]3CN4CC[C@H]3C[C@@H]4COC(=O)NC(C)C)n(C)n2)cc1	i
COc1ccccc1CC(=O)N1CCN(C2CCN(C)C2=O)CC1 (stereo not given)	i
O=C(Nc1ccc2n(c1=O)C[C@H]1C[C@@H]2CN(Cc2ccc(F)cc2)C1)c1cccs1	32µM*
SMILES	KDM5B inhibitor
COc1ccc(NC(=O)NC[C@H]2C[C@@H]3CCN2C[C@@H]3c2cc(-c3ccc(OC)c(OC)c3)nn2C)cc1	i
CCC1(N2CCN(C(=O)COc3cccc(Cl)c3)CC2)CCN(C(=O)NC)C1 (stereo not given)	i
COc1cc2c(cc1Oc1ccccc1)NC(=O)C21CCN(c2nccs2)CC1	i
O=C(c1ccccc1)N1C[C@@H]2C[C@H](C1)c1c(/C=C/c3ccc(Cl)cc3)ccc(=O)n1C2	35µM*
O=c1ccc(-c2ccc(Cl)cc2)c2n1C[C@H]1C[C@@H]2CN(S(=O)(=O)c2cccs2)C1	i
Cc1nc(C2CCCC2)cc([C@H]2CN3CC[C@H]2C[C@@H]3CNC(=O)CCCC(=O)O)n1	i
COc1ccc(-c2cc([C@H]3CN4CC[C@H]3C[C@@H]4CNC(=O)C3CCC3)nc(C)n2)cc1OC	32µM*
COc1cc2c(cc1OCc1ccccc1)NC(=O)C21CCN(c2nc(C)cnc2C)CC1	28µM*
Cc1cc(C(F)(F)F)nn1CC(=O)N1[C@H]2CC[C@@H]1c1cnc(-c3ccc(F)cc3)nc1C2	i
COc1ccc(-c2ccc(=O)n3c2[C@@H]2C[C@@H](CN(C(=O)CSC)C2)C3)cc1	i
COc1cc2c(cc1Oc1ccccc1)NC(=O)C21CCN(c2cnccn2)CC1	32µM*
Cc1ccc(C(=O)NC[C@H]2C[C@@H]3CCN2C[C@@H]3c2cc(C3CCCCC3)nn2C)cc1	i
COc1ccc(-c2cc([C@H]3CN4CC[C@H]3C[C@@H]4COC(=O)NC3CCCCC3)nc(C)n2)cc1	i
COCCOC1CCN(C(=O)c2nn(C)c3ccccc23)CC1	i
N#Cc1ccc(C(=O)N2C[C@@H]3C[C@H](C2)c2c(-c4ccc(Cl)cc4)ccc(=O)n2C3)cc1	i
O=C1CO[C@H]2CN(Cc3ccco3)C[C@H]2N1Cc1cccnc1	i
CC(C)CCN1CCC2CC(=O)NCCC2C1 (stereo not given)	i
Cc1nc(-c2ccc(C(F)(F)F)cc2)cc([C@H]2CN3CC[C@H]2C[C@@H]3CNC(=O)C2CC2)n1	i
O=[S+]1([O-])NC2(CCN(Cc3cccnc3)C2)COc2ccncc21 (stereo not given)	i
CC1CCC(NC(=O)c2cn(C)c3ccccc23)CC1 (stereo not given)	i
O=C(c1ccncc1)N1CC2CCC(C1)N2Cc1ccccc1	i
CC[C@H]1CN2CC[C@H]1C[C@@H]2CN(Cc1cccs1)Cc1cccs1	i
COCC(=O)N1CCC2(CC1)C(=O)Nc1cc(Oc3cccc(N(C)C)c3)c(OC)cc12	i
COc1ccccc1-c1cc([C@H]2CN3CC[C@H]2C[C@@H]3CNC(=O)C2CCCCC2)n(C)n1	i
COc1cc(CNC2CN3CCC2CC3)cc(Cl)c1OCc1ccccc1 (stereo not given)	i
